23 targets from the supplement of paper PMC11001985 can be followed below.

Unmarked numbers belong to inactive results.

UniProt Q9P2B2, sequence (Q9P2B2 whole entry): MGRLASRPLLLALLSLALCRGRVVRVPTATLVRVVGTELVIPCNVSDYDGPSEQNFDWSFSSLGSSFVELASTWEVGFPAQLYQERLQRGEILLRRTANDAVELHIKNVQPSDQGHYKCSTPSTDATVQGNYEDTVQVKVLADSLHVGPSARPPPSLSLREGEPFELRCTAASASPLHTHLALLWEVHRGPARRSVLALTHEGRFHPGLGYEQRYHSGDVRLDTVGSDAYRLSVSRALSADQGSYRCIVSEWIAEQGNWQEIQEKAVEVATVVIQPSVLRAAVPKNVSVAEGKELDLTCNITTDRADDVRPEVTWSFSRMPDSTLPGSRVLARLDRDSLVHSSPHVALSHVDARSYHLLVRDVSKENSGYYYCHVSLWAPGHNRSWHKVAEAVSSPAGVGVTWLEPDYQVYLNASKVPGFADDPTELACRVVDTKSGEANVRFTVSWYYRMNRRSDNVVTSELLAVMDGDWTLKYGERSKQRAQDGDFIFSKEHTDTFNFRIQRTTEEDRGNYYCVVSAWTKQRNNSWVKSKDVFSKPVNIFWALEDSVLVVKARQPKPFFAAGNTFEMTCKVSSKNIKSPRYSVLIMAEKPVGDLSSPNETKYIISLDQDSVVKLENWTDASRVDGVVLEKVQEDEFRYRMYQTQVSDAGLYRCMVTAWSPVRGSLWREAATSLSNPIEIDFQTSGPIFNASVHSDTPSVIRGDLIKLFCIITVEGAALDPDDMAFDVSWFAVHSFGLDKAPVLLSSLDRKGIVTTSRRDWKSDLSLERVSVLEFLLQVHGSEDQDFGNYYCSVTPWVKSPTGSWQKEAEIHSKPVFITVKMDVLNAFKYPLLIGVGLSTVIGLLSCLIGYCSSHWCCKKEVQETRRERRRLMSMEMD
UniProt Q9NQS3, sequence (Q9NQS3 whole entry, looked up): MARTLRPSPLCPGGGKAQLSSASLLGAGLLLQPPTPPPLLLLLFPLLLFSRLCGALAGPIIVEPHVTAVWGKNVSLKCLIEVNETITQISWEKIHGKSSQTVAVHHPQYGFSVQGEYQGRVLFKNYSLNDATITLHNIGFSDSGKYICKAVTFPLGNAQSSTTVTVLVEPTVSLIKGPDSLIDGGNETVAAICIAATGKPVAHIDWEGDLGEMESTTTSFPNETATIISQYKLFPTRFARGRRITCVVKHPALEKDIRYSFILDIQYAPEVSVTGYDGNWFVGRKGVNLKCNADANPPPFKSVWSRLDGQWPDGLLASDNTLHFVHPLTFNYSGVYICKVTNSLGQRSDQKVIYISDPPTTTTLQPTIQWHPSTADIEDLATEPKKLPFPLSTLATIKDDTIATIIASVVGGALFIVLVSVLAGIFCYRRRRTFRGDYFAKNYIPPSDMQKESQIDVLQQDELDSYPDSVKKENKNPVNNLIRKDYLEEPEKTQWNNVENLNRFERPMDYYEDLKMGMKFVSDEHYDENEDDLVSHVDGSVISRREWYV
UniProt Q08J23, sequence (Q08J23 whole entry): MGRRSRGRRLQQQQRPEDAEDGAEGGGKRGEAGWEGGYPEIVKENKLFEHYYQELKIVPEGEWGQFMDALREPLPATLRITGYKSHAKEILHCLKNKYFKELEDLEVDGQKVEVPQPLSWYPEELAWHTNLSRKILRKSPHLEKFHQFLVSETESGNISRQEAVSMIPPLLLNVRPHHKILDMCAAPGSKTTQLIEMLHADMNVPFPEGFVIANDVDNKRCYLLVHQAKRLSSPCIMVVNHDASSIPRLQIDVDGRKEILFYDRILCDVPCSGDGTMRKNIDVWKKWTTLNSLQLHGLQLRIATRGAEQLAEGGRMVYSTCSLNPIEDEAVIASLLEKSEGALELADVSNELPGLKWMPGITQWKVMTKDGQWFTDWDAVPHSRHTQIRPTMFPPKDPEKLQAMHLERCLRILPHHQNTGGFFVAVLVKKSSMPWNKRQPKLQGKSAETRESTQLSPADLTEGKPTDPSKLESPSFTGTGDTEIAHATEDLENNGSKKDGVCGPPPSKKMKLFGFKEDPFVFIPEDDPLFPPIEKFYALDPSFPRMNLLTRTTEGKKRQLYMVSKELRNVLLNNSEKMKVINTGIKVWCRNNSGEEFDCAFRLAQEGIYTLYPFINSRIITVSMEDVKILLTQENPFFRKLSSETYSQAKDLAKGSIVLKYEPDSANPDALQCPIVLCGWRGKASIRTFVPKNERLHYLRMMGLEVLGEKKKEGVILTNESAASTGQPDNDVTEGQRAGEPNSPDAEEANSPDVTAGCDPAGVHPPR
UniProt Q9Y490, sequence (Q9Y490 whole entry): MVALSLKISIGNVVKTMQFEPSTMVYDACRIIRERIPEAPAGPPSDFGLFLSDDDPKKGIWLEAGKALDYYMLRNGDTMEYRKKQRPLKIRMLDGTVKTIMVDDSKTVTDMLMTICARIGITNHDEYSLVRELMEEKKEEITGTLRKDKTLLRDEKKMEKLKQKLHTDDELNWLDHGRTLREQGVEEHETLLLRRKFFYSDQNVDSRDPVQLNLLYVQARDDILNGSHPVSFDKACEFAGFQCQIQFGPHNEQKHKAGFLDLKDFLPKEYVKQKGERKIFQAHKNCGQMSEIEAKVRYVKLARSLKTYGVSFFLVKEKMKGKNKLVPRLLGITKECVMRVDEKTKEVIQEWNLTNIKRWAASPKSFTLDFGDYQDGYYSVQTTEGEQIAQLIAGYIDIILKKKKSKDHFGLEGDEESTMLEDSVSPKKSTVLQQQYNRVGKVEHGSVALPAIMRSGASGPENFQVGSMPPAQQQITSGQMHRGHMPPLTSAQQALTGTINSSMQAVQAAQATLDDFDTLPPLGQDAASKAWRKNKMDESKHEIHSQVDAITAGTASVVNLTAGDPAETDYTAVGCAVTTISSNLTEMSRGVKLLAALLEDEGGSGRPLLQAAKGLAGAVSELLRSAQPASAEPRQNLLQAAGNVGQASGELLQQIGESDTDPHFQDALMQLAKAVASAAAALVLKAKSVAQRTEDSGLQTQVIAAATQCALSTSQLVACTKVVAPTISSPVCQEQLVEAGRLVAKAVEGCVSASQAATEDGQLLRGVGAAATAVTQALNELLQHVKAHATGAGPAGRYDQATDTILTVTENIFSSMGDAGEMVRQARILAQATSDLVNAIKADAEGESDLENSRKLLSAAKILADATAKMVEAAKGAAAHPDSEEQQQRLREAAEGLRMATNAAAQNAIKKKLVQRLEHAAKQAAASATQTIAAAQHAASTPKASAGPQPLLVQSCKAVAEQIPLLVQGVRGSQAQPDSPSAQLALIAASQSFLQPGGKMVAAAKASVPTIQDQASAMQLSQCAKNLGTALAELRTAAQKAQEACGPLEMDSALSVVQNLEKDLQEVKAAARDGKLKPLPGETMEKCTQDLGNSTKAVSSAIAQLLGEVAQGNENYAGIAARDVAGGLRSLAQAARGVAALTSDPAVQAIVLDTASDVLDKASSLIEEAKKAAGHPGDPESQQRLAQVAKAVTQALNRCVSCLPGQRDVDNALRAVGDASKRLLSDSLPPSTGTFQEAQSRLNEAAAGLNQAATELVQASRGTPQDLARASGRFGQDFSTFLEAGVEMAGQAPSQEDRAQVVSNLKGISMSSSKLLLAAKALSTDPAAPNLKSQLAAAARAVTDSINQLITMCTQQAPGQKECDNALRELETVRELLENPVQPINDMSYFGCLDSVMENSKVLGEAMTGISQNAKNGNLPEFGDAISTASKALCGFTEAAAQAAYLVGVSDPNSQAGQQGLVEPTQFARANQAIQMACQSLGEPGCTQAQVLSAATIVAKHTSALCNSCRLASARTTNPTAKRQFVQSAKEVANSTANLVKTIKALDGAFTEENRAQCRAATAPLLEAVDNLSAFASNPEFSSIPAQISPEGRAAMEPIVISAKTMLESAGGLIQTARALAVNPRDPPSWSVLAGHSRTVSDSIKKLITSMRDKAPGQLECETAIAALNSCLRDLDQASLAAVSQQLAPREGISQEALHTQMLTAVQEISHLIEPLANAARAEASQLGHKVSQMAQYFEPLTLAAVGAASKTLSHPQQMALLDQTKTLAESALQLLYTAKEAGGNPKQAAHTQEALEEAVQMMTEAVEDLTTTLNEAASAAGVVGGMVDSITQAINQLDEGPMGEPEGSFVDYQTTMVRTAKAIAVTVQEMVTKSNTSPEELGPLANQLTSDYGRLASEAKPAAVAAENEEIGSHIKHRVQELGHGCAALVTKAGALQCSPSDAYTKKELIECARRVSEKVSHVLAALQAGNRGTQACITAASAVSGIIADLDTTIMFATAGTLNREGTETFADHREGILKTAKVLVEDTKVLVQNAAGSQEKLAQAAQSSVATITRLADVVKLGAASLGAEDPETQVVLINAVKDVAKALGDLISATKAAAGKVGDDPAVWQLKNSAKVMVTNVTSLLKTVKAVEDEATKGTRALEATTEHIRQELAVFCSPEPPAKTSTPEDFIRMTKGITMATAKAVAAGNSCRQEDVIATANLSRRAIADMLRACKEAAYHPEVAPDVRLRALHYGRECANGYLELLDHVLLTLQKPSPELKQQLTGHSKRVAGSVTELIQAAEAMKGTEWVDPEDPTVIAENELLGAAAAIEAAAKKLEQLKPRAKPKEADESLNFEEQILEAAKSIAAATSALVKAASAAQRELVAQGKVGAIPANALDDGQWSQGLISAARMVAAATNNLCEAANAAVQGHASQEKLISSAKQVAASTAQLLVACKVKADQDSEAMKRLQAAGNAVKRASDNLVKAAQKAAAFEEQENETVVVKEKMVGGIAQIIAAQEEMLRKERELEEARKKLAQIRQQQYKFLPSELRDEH
UniProt Q9BZM4, sequence (Q9BZM4 whole entry): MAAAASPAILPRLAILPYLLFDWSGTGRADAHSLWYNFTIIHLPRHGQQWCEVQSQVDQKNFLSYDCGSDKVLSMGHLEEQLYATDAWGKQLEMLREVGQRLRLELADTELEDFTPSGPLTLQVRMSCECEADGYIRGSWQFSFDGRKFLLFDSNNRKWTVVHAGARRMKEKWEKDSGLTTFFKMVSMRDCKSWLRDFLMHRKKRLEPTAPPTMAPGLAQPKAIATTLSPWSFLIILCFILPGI

Compound in this experiment: C#CCNC(=O)CCSSCCC(=O)NCCc1ccc(C=O)c(C=O)c1
Briefly: lysine labeling ratio R10:1 (500 µM / 50 µM probe), SILAC-ABPP in living cells; higher = lower intrinsic lysine reactivity toward the probe, active = 2 or less. Conditions: HeLa; probe concentrations 500 vs 50 µM. The gist of the method:
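In PBS at room temperature, living HeLa cells grown with SILAC light or heavy labels were treated with 50 µM or 500 µM of an alkyne-tagged, disulfide-linked lysine probe, with label swaps in both directions. Analysis was by LC-MS/MS on a TIMS-TOF Pro after click to biotin-azide, neutravidin capture and DTT release. For each lysine, R is the median across forward and reverse replicates of the filtered median high-probe/low-probe MS1 peptide ratio, capped at 20.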
Regarding “HMGN2 (lysine site: K18) (UniProt P05204)”, the “lysine labeling ratio R10:1” value was 2.09.
Consider “EPHA2 (lysine site: K441) (UniProt P29317)”, for which the “lysine labeling ratio R10:1” value was 7.45.
The same measure for “RPL34 (lysine site: K62) (UniProt P49207)”: 10.1; for “PLXNB2 (lysine site: K1159) (UniProt O15031)”: 1.75 (active); for UniProt Q8WXI7 (lysine site: K13402): 5.02.
The same measure for UniProt Q9BZM4 (lysine site: K158): 2.74.
The same measure for “LAMA5 (lysine site: K1854) (UniProt O15230)”: 3.02; for “NSUN2 (lysine site: K28) (UniProt Q08J23)”: 2.49; for “CCT2 (lysine site: K522) (UniProt P78371)”: 3.39.
Regarding “NECTIN3 (lysine site: K255) (UniProt Q9NQS3)”, the “lysine labeling ratio R10:1” value was 4.2.
The same measure for “CLTA (lysine site: K242) (UniProt P09496)”: 5.68.
In the case of “DSG2 (lysine site: K67) (UniProt Q14126)”, the “lysine labeling ratio R10:1” value is 3.97.
The same measure for “MSLN (lysine site: K559) (UniProt Q13421)”: 2.61; for UniProt P05787 (lysine site: K304): 7.25; for “TLN1 (lysine site: K1190) (UniProt Q9Y490)”: 14.3.
The same measure for UniProt P62280 (lysine site: K32): 4.32; for “AHCY (lysine site: K204) (UniProt P23526)”: 1.25 (active).
“HNRNPC (lysine site: K98) (UniProt P07910)”: the “lysine labeling ratio R10:1” value was 3.25.
The same measure for “STS (lysine site: K368) (UniProt P08842)”: 1.48 (active); for “HSPA9 (lysine site: K300) (UniProt P38646)”: 2.25.
Regarding “COPA (lysine site: K1134) (UniProt P53621)”, the “lysine labeling ratio R10:1” value was 2.48.
With “PTGFRN (lysine site: K522) (UniProt Q9P2B2)”, the “lysine labeling ratio R10:1” value is 2.13.
The same measure for “G6PD (lysine site: K171) (UniProt P11413)”: 6.51.
